The values below come from ChEMBL document CHEMBL4513216, “Probing the Open Global Health Chemical Diversity Library for Multistage-Active Starting Points for Next-Generation Antimalarials” (ACS Infect Dis, 2020).

The structures appear in SMILES notation. Among all 69,000 compounds or so, about 8,600 (12%) showed an effect of 50% or more. The entries come from a sample that favours strong results as a whole.

This assay has as its system Plasmodium berghei. Nature of the assay: Screen against P. berghei liver stage (PbLuc), transformed with Luciferase, at 10uM. In kind it is functional, HepG2. Conditions: tested at 10 uM.
As to `O=C(NC1CC(F)(F)C1)[C@]12COC[C@H]1CN(Cc1cccnc1)C2`, the INHIBITION came out at 29.4%.

For `CCc1noc(CN2CCC(NC(=O)c3ccc(C)s3)CC2)n1`, the INHIBITION is reported as -30%. Consider `Cc1cnc(N(C)CCCc2cnn(C)c2)nc1N(C)C`, for which the INHIBITION is -0.996%.

On to `COc1ccc(CN2CCC3(CC2)NC(=O)CC3c2ccncc2)cc1` (stereo unspecified), for which the INHIBITION is given as 30.7%. Then `Cc1nc2c(c(=O)[nH]1)CN(C(=O)CCC1CCCN(C)C1)C2` (stereo unspecified), with 48.2%; and `Cc1ccc(N2CCCC(NCc3sccc3C)C2)nn1` (stereo unspecified), with 36.1%. Then `CC1(C)Cc2nc(C(C)(C)C)ncc2C(NC(=O)C2(N)CC2)C1` (stereo unspecified), with -10.9%; and `CC(NC(=O)CSCC#N)c1cccc(Cl)c1` (stereo unspecified), with -29.7%. For `Cc1noc(C)c1CNCc1c(C(C)C)nn(C)c1N1CCOCC1`, the INHIBITION turned out to be 34.5%. Then `COCc1noc(-c2ccc(N3CCCC3c3nccs3)nc2)n1` (stereo unspecified), with 43%. Then `Cc1nc(-c2cccnc2)ncc1C(=O)N1CCC(c2ncc[nH]2)CC1`, with 21.6%; and `CCS(=O)(=O)N1CCC2(CC1)CC1(CCN(CCOC)CC1)C(=O)N2C`, with 40.8%. Consider `CCCS(=O)(=O)N1CCC2(CC1)CN(CC1CCOC1)c1ccccc12` (stereo unspecified), for which the INHIBITION came to 87.4%. Then `O=C(CCn1c(=O)oc2ccccc21)NCC(O)c1ccc(F)c(F)c1` (stereo unspecified), with -12.5%; and `COc1ccccc1C(=O)N1CCCC1c1ncc2c(n1)CCNC2` (stereo unspecified), with 26.3%. Then `COc1ccc(NC(=O)Nc2c(O)c3ccccc3oc2=O)cc1`, with 33.6%; and `CN(c1ccc(CNc2ccc(Cl)cn2)cc1)S(C)(=O)=O`, with -95.7%; and `Cc1[nH]c2ccccc2c1-c1ccnc(N[C@H](CO)CC(C)C)n1`, with 56%. With `Cc1oncc1C(=O)N1CC[C@H]2[C@H]1CCN2S(C)(=O)=O`, the INHIBITION is listed as 62.9%. With `COc1ccc(CC(=O)N2CCCCC2Cn2cc(C)cn2)cc1F` (stereo unspecified), the INHIBITION was determined as -2.19%. In the case of `O=C(O)CN(Cc1ccsc1)CC1CCCO1` (stereo unspecified), the INHIBITION is 8.7%. The figure for `CC1CCN(c2ncc(-c3ccccc3F)c(-c3nccn3C)n2)CC1` is 72.05%; for `c1ccc(CNc2ncc(CN3CC[C@@H]4CC[C@H](C3)N4)cn2)cc1` it is 30.3%. Then `C[C@@H]1CN(C2CCN(c3ccccc3)CC2)CC[C@@]1(O)C1CCOCC1`, with -2.61%; and `CC(NC(=O)N1CCCN(CC(F)F)CC1)c1ccco1` (stereo unspecified), with 62.3%; and `Cc1nn(C)c(N(C)C)c1CNCCCNS(C)(=O)=O`, with -66.8%. The figure for `Cc1occc1C(=O)N1CCCC(C2=Nc3ccccc3S(=O)(=O)N2)C1` (stereo unspecified) is -7.679%.

For the molecule `CN1C(=O)[C@@H]2CC[C@H]1CN(C(=O)c1sccc1S(N)(=O)=O)C2`, the INHIBITION worked out at 25.9%. The figure for `COCCOC1CCN(C(=O)NCc2cc(C)oc2C)CC1` is 53.7%; for `COc1ccccc1NC(=O)NC1(c2noc(CN(C)C)n2)CCCC1` it is 48.1%.

As to `CNC(=O)[C@@H](c1ccccc1F)N1CCC[C@H]1C(=O)NC1CC1`, the INHIBITION is 0.734%. The figure for `CC1(c2nccs2)CCN(C(=O)CCN2CCOCC2)CC1` is 23.3%. The figure for `CN(Cc1nc(N)nc(N(C)C)n1)Cc1cccc2ccccc12` is -57.5%; for `CC(C)(C)OC(=O)N1CCCc2ccc(NCc3cc[nH]c3)cc21` it is 92.1%; for `CC(C)Cc1ncc2c(n1)CN(C(=O)Cn1c(=O)oc3ccccc31)C2` it is 54.5%. The figure for `Cc1n[nH]c(SCC(=O)NC(c2ccncc2)C(C)C)n1` (stereo unspecified) is 50.1%; for `Cc1cc(C)c(S(=O)(=O)Nc2ccccc2CC(F)(F)F)cc1C(=O)O` it is 15.9%; for `CCn1cc(CN2CCC(CNC(C)=O)CC2)cc1C#N` it is 24.2%. `CC(C)c1nnc2n1CC(CNCc1nc3ccccc3s1)CC2` (stereo unspecified): the INHIBITION is recorded as 43.3%. In the case of `Cc1nc(CN2CCc3ncnc(-c4ccncc4)c3CC2)cs1`, the INHIBITION was 27.6%. As for `COc1ccc(CN2CC(O)CN(C(=O)OCC(C)C)CC2=O)cc1` (stereo unspecified), the INHIBITION stood at 15.4%. With `O=C(NCc1cccnc1-n1cncn1)C1CC2(CCNCC2)CN1` (stereo unspecified), the INHIBITION was determined as 20.2%.

With `CCCNc1cc(C(=O)N2CCOCC2)nc(C)n1`, the INHIBITION was 34.6%. As to `CS(=O)(=O)N1CC[C@H]2OCC[C@@]2(C(=O)NCC2CC2)C1`, the INHIBITION is 42.1%.

For `COc1cccc(S(=O)(=O)CCN2CCN(CCO)CC2)c1`, the INHIBITION worked out at 8.24%.

On to `CCO[C@H]1C[C@@H](O)C12CCN(S(=O)(=O)c1ccccc1OC)CC2`, for which the INHIBITION is reported as 46.4%. Then `Cc1cc(CCC(=O)NCc2ncc[nH]2)ccc1Br`, with 54.8%; and `Cc1ccc(CNCc2cc(Br)c3c(c2)OCO3)cc1`, with 45.4%. As for `CCn1cc(CN2CCC(C3CCN(C)CC3)CC2)cc1C#N`, the INHIBITION was 66.1%. The figure for `O=C1[C@H]2CN(Cc3ccoc3)C[C@H]2CN1Cc1ccncc1` is 45.1%.

Consider `CCCc1noc(CN2CCCC2c2c(C)nn(C)c2OC)n1` (stereo unspecified), for which the INHIBITION is 42.9%. The figure for `CN(c1ncc(C(=O)Nc2ccccc2)c(N)n1)C1CCCCC1` is 47.2%; for `O=C(c1ccoc1)N1C[C@@H]2OCCN(c3ncccn3)[C@@H]2C1` it is -4.32%. Then `CCN1C(=O)[C@H]2CN(CC(C)C)C[C@H]2C12CCN(C(=O)NC(C)C)CC2`, with -16.9%; and `CCn1cc(CN2CCC(c3[nH]ncc3S(C)(=O)=O)C2)cn1` (stereo unspecified), with 41.2%.

On to `O=C(c1ccc(C2CCCO2)s1)N1CCN(c2ccccc2F)CC1` (stereo unspecified), for which the INHIBITION came out at 80.1%.
